From PubChem BioAssay
In the library only some 3.6% were active in any assay of this set; here they are far more common.
Pf apPOL inh – Pf-apPOL DNA polymerase inhibition. Recombinant Pf-apPOL, molecular beacon fluorescence, 1.5 h. inhibition, % at 10 µM. 210,000 tested, 0.25% active. AID 1794808
mHTT-CaM PPI inh – mHTT-calmodulin interaction abrogation; P42858; AlphaScreen His-mHTT/GST-CaM binding, luminescence; inhibition, % at 15 µM; 190,000 tested, 3.6% active;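 note: 0% = both proteins with DMSO and 100% = one protein alone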
* marks the source's active call; other numbers are inactive results; i = inactive; · = no result shown. Cut-off read from the data, not from the text of the source: active = inhibition above about 50%; inactive = the rest.

SMILES	Pf apPOL inh	mHTT-CaM PPI inh
Cc1ccc(S(=O)(=O)N2CCC(CCNC(=O)Nc3ccccc3C)CC2)cc1	-1	27
Cc1cc2c(cc1C)N[C@]1(C[C@H]3CCC(=O)N4CC[C@@H](C1)[C@@H]34)C(=Nc1ccccc1C)N2	-5	48
CCOc1c(O)ccc(/C=C2\C(=O)Nc3ccc(Br)cc32)c1[N+](=O)[O-]	-23	94*
CC1c2cccn2CCN1C(=O)Nc1ccc(F)c(Cl)c1 (stereo unspecified)	-2	5
COc1ccc(-c2csc(=NCCO)n2-c2ccccc2)cc1	2	6
O=C1C=CC(=NOC(=O)c2ccc([N+](=O)[O-])cc2)C=C1	-10	7
CCOCCCNC(=O)C1CCCN(c2cn[nH]c(=O)c2)C1 (stereo unspecified)	-2	-4
CC12CC3CC(C)(C1)CC(CC(=O)NN)(C3)C2	·	-6
CCNS(=O)(=O)c1cc(-c2nn(C)c(=O)c3ccccc23)ccc1C	19	1
Cc1ccc(C2=NC3(CCNCC3)NC(c3cc(Cl)ccc3O)C2)cc1C (stereo unspecified)	0	10
O=C(c1cnccn1)N1CCCC1c1nc(-c2cccc(C(F)(F)F)c2)no1 (stereo unspecified)	-3	-6
CC(=O)Nc1ccc(Cl)c2c1C(=O)c1ccccc1C2=O	10	5
Cc1nc(N)sc1-c1csc(Nc2ccccn2)n1	-6	87*
O=C(Nc1ccc2nc(-c3ccccn3)c(-c3ccccn3)nc2c1)N1CCOCC1	-2	7
Fc1ccc(C2CC(c3ccc(Cl)cc3)Nc3ncnn32)cc1 (stereo unspecified)	3	58*
CCOC(=O)c1cnc2nc(C)ccc2c1Nc1cc(F)ccc1Cl	0	42
O=C1CCCC(=O)N1c1ccc(N2CCCC(CO)C2)c([N+](=O)[O-])c1 (stereo unspecified)	-10	2
CC(C)NC(=O)N1CCN(C(C(=O)N2CCCC2)C2CCCC2)CC1 (stereo unspecified)	-4	5
COc1cc(C(=O)O/N=C2\C=CC(=O)C=C2C)cc(OC)c1OC	0	i
CCN(CC)c1ccc(N=Cc2ccc(O)cc2)cc1	-8	86*
CC(C)(C)C(O)CN1C2=NCCN2c2ccccc21 (stereo unspecified)	-3	2
CCN(CC)C(=O)CSc1nc2n[nH]c(C)c2c(=N)n1-c1ccc(Oc2ccccc2)cc1	-3	13
Cn1cc(C(=O)NCCc2c[nH]c3ccccc23)c2nn(-c3ccccc3)c(=O)c-2c1	-10	36
N#CC1=C(N)OC2=C(CC/C2=C\c2ccc(F)cc2)C1c1ccc(F)cc1 (stereo unspecified)	1	77*
CC(=O)N1CCC2(CC1)N=C(c1ccc3c(c1)OCO3)CC(c1ccccc1O)N2 (stereo unspecified)	8	18
SMILES	Pf apPOL inh	mHTT-CaM PPI inh
Oc1ccc(-c2[nH]ncc2Oc2ccc(-c3ccccc3)cc2)c(O)c1	0	51*
Cc1nn(C2CCS(=O)(=O)C2)c(C)c1CC(=O)O (stereo unspecified)	-4	-9
CCOc1c(I)cc(/C=C2\NC(=O)NC2=O)cc1OC	-10	1
Cn1cnc2c1c(=O)n(CCC[Si](C)(C)C)c(=O)n2C	-3	0
Cc1ccccc1CS(=O)(=O)CC(Nc1ccc(C(=O)O)cc1[N+](=O)[O-])C(=O)O (stereo unspecified)	20	0
Nc1ncnc(Sc2nc3ccccc3o2)c1[N+](=O)[O-]	2	75*
Nc1cc(Oc2ccc(O)c(N)c2)ccc1O	3	90*
Cc1ccc(C2CC(c3ccccc3)n3nnnc3N2)cc1 (stereo unspecified)	2	9
COc1ccccc1NC(=O)N1CCCC2(C1)Nc1ccccc1NC2=NC(C)(C)C (stereo unspecified)	-4	67*
COc1cc(Cl)c(S(=O)(=O)n2c([N+](=O)[O-])cnc2C)cc1Cl	-2	-9
CNc1nccc(N2CCC(CC(=O)NCCOC)CC2)n1	1	-2
CC(=O)N1CCc2sc(C(=O)N3CCN(c4cccc(Cl)c4)CC3)cc2C1	6	78*
COc1cc(/C=C2/SC(=N)NC2=O)ccc1OCc1ccccc1F	-2	60*
O=C(O)CN1C(=O)/C(=C2/SC(=Nc3cccc(Cl)c3Cl)NC2=O)c2ccccc21	2	19
CSc1nnc2c(n1)OC(c1cc3c(cc1Br)OCO3)Nc1ccccc1-2 (stereo unspecified)	85*	0
CCC(CC)C(=O)N1CCc2c(c(C(=O)NCc3ccccc3)nn2C)C1	-4	51*
COc1cc(C=Nc2cc(Br)c3c(c2)OCCO3)cc(OC)c1OC	2	4
O=[N+]([O-])c1ccc(S(=O)(=O)N2CCc3ccccc3C2)cc1	6	-3
N#CC1=C(S)NC(=O)C(C#N)C12CCCCC2 (stereo unspecified)	·	9
CSc1ccccc1NC(=O)C(c1ccccc1)n1cccc1 (stereo unspecified)	15	60*
